According to PubChem BioAssay (NCI):
Compounds without any hit were thinned out: in the full panel of roughly 79,000, 15% have a hit. No stated cut-off is given here; in the data, active means growth inhibition above about 70%; inactive means the rest. Where a SMILES comes first, the peptide text is derived from it.

Key:
[1] = NCI Yeast Anticancer Drug Screen. Data for the rad50 strain (AID 155);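 further: 0% = growth of vehicle-only cultures of the same strain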; conditions: S. cerevisiae rad50 strain growth inhibition; at 50.0 µM; hits give high values
Outline: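 Yeast carrying a defined DNA repair defect were exposed to test compounds, and growth was compared with vehicle-treated controls to give percent inhibition.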

[2] = NCI Yeast Anticancer Drug Screen. Data for the mec2-1 strain (AID 157); conditions: S. cerevisiae mec2-1 strain, at 50.0 µM, hits give high values
Outline: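 Strain: mec2-1 (DNA repair/cell cycle alteration). Compound exposure, then growth measured; inhibition expressed relative to vehicle.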

[3] = NCI Yeast Anticancer Drug Screen. Data for the sgs1 mgt1 strain (AID 161);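 further: 0% = growth of cultures given vehicle only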; conditions: S. cerevisiae sgs1 mgt1 strain, at 50.0 µM, hits give high values
Outline: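 Genetically altered yeast, compound exposure, growth inhibition relative to vehicle.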

[4] = NCI Yeast Anticancer Drug Screen. Data for the cln2 rad14 strain (AID 165);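 further: 0% = growth equal to vehicle treated cultures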; conditions: S. cerevisiae cln2 rad14 strain, at 50.0 µM, hits give high values
Outline: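 Compounds are applied to the cln2 rad14 yeast strain, and growth is then compared with that of vehicle-treated cultures to give inhibition.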

[5] = NCI Yeast Anticancer Drug Screen. Data for the bub3 strain (AID 167); conditions: S. cerevisiae bub3 mutant strain, at 50.0 µM, hits give high values
Outline: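 Compounds were applied to a genetically altered yeast strain carrying a cell-cycle control defect. Growth inhibition was scored against vehicle-treated controls.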

[6] = NCI Yeast Anticancer Drug Screen. Data for the mlh1 rad18 strain (AID 175); conditions: S. cerevisiae mlh1 rad18 strain growth inhibition; at 50.0 µM; hits give high values
Outline: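 Read-out is yeast growth inhibition, calculated against vehicle-only controls. The compound was applied to a strain engineered with DNA damage repair alterations.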

Measured: growth inhibition

O=S1(=O)C(c2ccccc2Cl)=C(O)C(O)=C1c1ccccc1Cl
inactive: [1] -0.6% | [2] -35.4% | [3] 5.05% | [4] 6% | [5] -2.1% | [6] 11.2%

CC(=O)[C@@]1(O)CC[C@H]2[C@@H]3C[C@H](C)C4=CC(=O)CC[C@]4(C)[C@H]3[C@@H](O)C[C@@]21C
inactive: [1] -27.9% | [2] -8.8% | [3] -19.1% | [4] -36.2% | [5] 12.7% | [6] -22.4%

Cc1c([N+](=O)[O-])cc2c(c1[N+](=O)[O-])C(C(C)C)CCC2(C)C (stereo not given)
inactive: [1] -1.5% | [2] -25.2% | [3] 9.65% | [4] 29.2% | [5] -40.4% | [6] -5%

O=[N+]([O-])c1ccc(N=Cc2ccccc2O)cc1
inactive: [1] -19.7% | [2] -8.05% | [3] -23.6% | [4] 4.3% | [5] 8.05% | [6] -6.9%

O=C(O)C#Cc1cccnc1
inactive: [1] -10.9% | [2] -14% | [3] 0.75% | [4] 6% | [5] -3.4% | [6] -16.9%

Cc1ncc([N+](=O)[O-])cc1C(=O)O
inactive: [1] 1% | [2] 10% | [3] -0.75% | [4] -7.1% | [5] 5.7% | [6] -1.45%

CC1OC(n2cc(Cl)c(=O)[nH]c2=O)C=C(OC(=O)c2ccccc2)C1=O (stereo not given)
inactive: [1] -18.6% | [2] -27.4% | [3] -24.9% | [4] -16.8% | [5] -22.4% | [6] -28.9%

CC(=O)ONc1nc(C)c(CCC2OCCO2)c(SC(=N)N)n1
inactive: [1] 28.9% | [2] 27.2% | [3] 30% | [4] 14.9% | [5] -1.7% | [6] 38.2%

NC(=O)NC(=O)C1C2CC3OC(=O)C1C3C2 (stereo not given)
inactive: [1] 13.6% | [2] -4.35% | [3] -3.2% | [4] -37.9% | [5] 2.45% | [6] 20.9%

C=C(C)CN(CC(=C)C)c1nc(N)nc(N)n1
inactive: [1] -35.2% | [2] -2.95% | [3] -21.9% | [4] -43.5% | [5] -2.1% | [6] -13.1%

C(=C\c1ccccn1)/c1ccc(/C=C/c2ccccn2)cc1
inactive: [1] -31.2% | [2] 18.6% | [3] 8.3% | [4] -26.8% | [5] 3.25% | [6] 13.7%

S=C(Nc1ccc(Cl)cc1)Nc1ccc(Cc2ccc(NC(=S)Nc3ccc(Cl)cc3)cc2)cc1
inactive: [1] 53.9% | [2] 36.2% | [3] 49.6% | [4] 59.4% | [5] 53.6% | [6] 20.4%

NCCCCC(NC(=O)C(N)Cc1cnc[nH]1)C(=O)O (stereo not drawn) (H-His-Lys-OH; configuration not given here)
inactive: [1] 4.1% | [2] -5.75% | [3] -4% | [4] 13.3% | [5] 7.55% | [6] -12.2%

CCCC(=O)C(C)C(=O)CC (stereo not given)
inactive: [1] -52.1% | [2] -26.9% | [3] -15.7% | [4] 4.3% | [5] -6.8% | [6] 0.5%

CC(=O)/C=C(/C=N/O)c1ccccc1
inactive: [1] 10.7% | [2] -27.1% | [3] 14.2% | [4] 7.75% | [5] 10.1% | [6] -55.8%

CC(=O)OCCn1c(Cc2ccc(Cl)cc2)nn(C(C)=O)c1=O
inactive: [1] 14.4% | [2] 5.95% | [3] 20.1% | [4] 6.7% | [5] -15.2% | [6] 15.3%

O=C(/C=C(\C(=O)c1ccccc1)c1ccccc1)c1ccc(Cl)cc1
inactive: [1] -12% | [2] 8.5% | [3] -4.45% | [4] 1.05% | [5] -13.1% | [6] -24.6%

C=CCC1=C(C)C(O)CC1=O (stereo not given)
inactive: [1] -21.9% | [2] -13.7% | [3] -0.75% | [4] -15.7% | [5] 0.7% | [6] -41.6%

O=C1c2cccc3cc([N+](=O)[O-])cc(c23)C(=O)N1Cc1cccnc1
inactive: [1] 42.5% | [2] 15.6% | [3] 38.6% | [4] 19% | [5] 10.5% | [6] 10.8%

C[C@]12CCC(=O)O[C@@H]1CC[C@@H]1[C@@H]2CC[C@]2(C)[C@@H](O)CC[C@@H]12
inactive: [1] 20.9% | [2] 14% | [3] 42.3% | [4] 32.5% | [5] 27.2% | [6] 23.1%

CC(C)=Cc1cc(CCC/C(C)=C/Cc2c(O)cc(C)c(C(=O)O)c2O)co1
inactive: [1] -9% | [2] -25.9% | [3] -1.75% | [4] -6.55% | [5] -18.9% | [6] -15.2%

CCn1c(=O)c(C#N)c2n(CC)c3ccccc3n2c1=O
inactive: [1] 39.5% | [2] 13.8% | [3] 19.4% | [4] 10.2% | [5] 20.9% | [6] 30%

CC(=O)c1ccc([C@H](O)[C@H](CO)NC(=O)C(Cl)Cl)cc1
inactive: [1] -1.1% | [2] 0.45% | [3] 6.95% | [4] -57.4% | [5] -21.6% | [6] -16.2%

Nc1cccc2cccc(N)c12
inactive: [1] 51.9% | [2] 2.1% | [3] 41.5% | [4] 15.3% | [5] 9.65% | [6] 45%

CCCCCCCCCCCCS(=O)(=O)CCC(=O)c1ccco1
inactive: [1] 29.4% | [2] 20.1% | [3] -6.8% | [4] 9.3% | [5] 6.55% | [6] 7.6%

CCCCN(C(=O)CCC)c1ccccc1
inactive: [1] -71.1% | [2] -0.75% | [3] -11.9% | [4] -40% | [5] -11.2% | [6] -10.1%

CC(=O)OC(C(=O)Nc1nncs1)c1ccccc1 (stereo not given)
inactive: [1] 7.05% | [2] -22.9% | [3] 7.25% | [4] 8.05% | [5] 11.2% | [6] 18.1%

COc1ccc(-c2cc(C(=O)N/N=C/c3ccc([N+](=O)[O-])cc3)c3ccc(C)cc3n2)cc1OC
inactive: [1] 43.6% | [2] 13.7% | [3] 39.1% | [4] 14.6% | [5] -1.05% | [6] 46.9%

COC(=O)[C@]1(C)OP(OC)(OC)(OC)O[C@]1(C)C(=O)OC
inactive: [1] -3.4% | [2] -10.2% | [3] 3.25% | [4] -40.5% | [5] -2.15% | [6] -1.6%

COC(=O)CNC(=O)C(Cc1ccc(OCc2ccccc2)cc1)NC(=O)OC(C)(C)C (stereo not given)
inactive: [1] 6.65% | [2] 11% | [3] 23.1% | [4] 2.25% | [5] -10.6% | [6] 26.6%

COc1ccc(C2CC(C)(O)Oc3cc4c(cc32)OCO4)cc1 (stereo not given)
inactive: [1] 47.5% | [2] 26.3% | [3] 13.7% | [4] 43.6% | [5] 44.9% | [6] 27.1%

CCOC(=O)C1(C(=O)OCC)CSC1
inactive: [1] -16.6% | [2] -5.45% | [3] -17.1% | [4] 3.85% | [5] -17.8% | [6] -22.3%

CCOC(=O)Nc1cc(Nc2ccc(Cl)cc2)c2nc(-c3ccc(Cl)cc3)c(-c3ccc(Cl)cc3)nc2n1
inactive: [1] 44.7% | [2] -0.9% | [3] 36.1% | [4] 20.9% | [5] -0.75% | [6] 8.8%

CCOC(=O)c1ncn(C2OC(CO)C(O)C2O)c1N (stereo not given)
inactive: [1] 19.5% | [2] 1.6% | [3] 31.4% | [4] 12.3% | [5] 14.2% | [6] 25.2%

CCOC(=S)SCc1ccc([N+](=O)[O-])cc1
inactive: [1] 69.8% | [2] 18.4% | [3] 27.8% | [4] 18.6% | [5] 43% | [6] 16.9%

CC(=O)NC(Cc1cc(I)c(OC(C)=O)c(I)c1)C(=O)O (stereo not given)
inactive: [1] -4.85% | [2] -16.8% | [3] 3.45% | [4] 6% | [5] 12.4% | [6] -0.6%

CC1OC(OCC2OC(Oc3c(-c4ccc(O)cc4)oc4cc(O)cc(O)c4c3=O)C(OC3OC(C)C(O)C(O)C3O)C(O)C2O)C(O)C(O)C1O (stereo not given)
inactive: [1] -13.7% | [2] -21.2% | [3] -2.2% | [4] 2.75% | [5] -2.9% | [6] 5.6%

Clc1ccc(C=Nc2ccc3c(c2)Cc2ccccc2-3)c(Cl)c1
inactive: [1] -5.15% | [2] -33.6% | [3] -21.6% | [4] -3.85% | [5] -35.2% | [6] -2.4%

NCCCCCS(=O)(=O)O
inactive: [1] 17.4% | [2] -1.15% | [3] -0.85% | [4] 4.05% | [5] -0.65% | [6] 8.65%

CC(CN(C)C)Oc1ccc2c(c1)C(=O)C(C)C2 (stereo not given)
inactive: [1] -25.6% | [2] -5.25% | [3] 4.85% | [4] -28.9% | [5] 22.1% | [6] -22.6%
